Screens as filed in PubChem BioAssay.
hcDAF12 agonist – H. contortus DAF-12 activation, primary screen; HEK293 hcDAF-12 lit1-tk-luc reporter, luminescence; 0% DMSO, 100% Δ7-dafachronic acid; activation, % at 6.8 µM; actives 1.4% (n = 370,000); AID 652067;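 active means activation above the mean of all tested compounds plus 3 SD, cut at about 5.5% in these data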;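 further: 100% = response to 3 µM Δ7-dafachronic acid high control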
hgDAF12 agonist – agonists of H. glycines DAF-12 nuclear receptor; HEK293 GAL4-hgDAF12 UAS-luciferase reporter, agonist luminescence; normalized to butyrate control; activation, % at 6.8 µM; actives 1.8% (n = 370,000); AID 687014;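 active means activation above a cutoff set at the mean of all screened compounds plus 3 SD, cut at about 10% in these data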;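 further: 0% = DMSO wells and 100% = sodium butyrate wells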
ssDAF-12 act – S. stercoralis DAF-12 activation, primary screen; HEK293 ssDAF-12/GRIP1 lit1-tk-luc reporter, luminescence; % of 3 µM dafachronic acid response; activation, % at 6.8 µM; actives 1% (n = 370,000);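 active means activation above the mean over all tested compounds plus 3 SD, cut at about 0.9% in these data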;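 further: 0% = DMSO-only wells and 100% = 3 µM delta7-dafachronic acid wells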
AHR activator – human AHR activation. P35869. AHR-responsive luciferase reporter cells, luminescence. activation, % at 5 µM. actives 2.5% (n = 320,000); in the data active means activation above about 47%;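 further: 0% = vehicle wells and 100% = reference agonist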
Target sequence (P35869 whole entry, looked up): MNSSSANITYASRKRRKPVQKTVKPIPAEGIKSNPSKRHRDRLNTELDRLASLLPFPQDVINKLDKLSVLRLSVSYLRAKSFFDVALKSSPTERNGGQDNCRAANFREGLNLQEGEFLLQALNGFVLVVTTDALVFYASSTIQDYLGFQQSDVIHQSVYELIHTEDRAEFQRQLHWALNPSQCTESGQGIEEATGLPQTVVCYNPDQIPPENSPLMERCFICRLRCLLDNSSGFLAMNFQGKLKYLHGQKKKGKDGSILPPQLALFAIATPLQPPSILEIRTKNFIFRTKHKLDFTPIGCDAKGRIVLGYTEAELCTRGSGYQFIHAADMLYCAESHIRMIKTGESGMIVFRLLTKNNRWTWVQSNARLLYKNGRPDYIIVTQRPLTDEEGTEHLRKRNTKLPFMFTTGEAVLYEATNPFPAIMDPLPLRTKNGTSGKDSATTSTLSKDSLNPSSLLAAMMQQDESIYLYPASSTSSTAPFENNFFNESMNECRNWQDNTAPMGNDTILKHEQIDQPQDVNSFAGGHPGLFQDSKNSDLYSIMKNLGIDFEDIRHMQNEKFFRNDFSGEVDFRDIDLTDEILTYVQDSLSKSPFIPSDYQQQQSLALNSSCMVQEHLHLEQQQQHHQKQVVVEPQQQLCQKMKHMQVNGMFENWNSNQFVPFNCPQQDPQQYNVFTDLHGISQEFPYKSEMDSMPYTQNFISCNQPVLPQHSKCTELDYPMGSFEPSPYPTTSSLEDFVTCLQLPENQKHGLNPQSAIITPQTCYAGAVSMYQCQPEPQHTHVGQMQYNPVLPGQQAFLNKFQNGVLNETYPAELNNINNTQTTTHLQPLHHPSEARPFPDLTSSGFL
DAX1 inh-1 – inhibitors of human orphan nuclear receptor DAX1 (NR0B1). HEK293 Gal4-DAX1 luciferase reporter, luminescence. inhibition, % at 6.75 µM. actives 0.99% (n = 340,000). AID 504766;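 active means inhibition above the mean over all tested compounds plus 3 SD, cut at about 4.2% in these data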;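 further: 0% = DAX1-transfected cells with DMSO and 100% = empty-vector control cells with DMSO; inhibition shows as a rise in luminescence from relieved DAX1 repression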
DAX1 inh-2 – inhibitors of DAX1 repression of SF-1 activated StAR promoter. AID 652010. actives 1.1% (n = 370,000). inhibition, % at 6.8 µM. HEK293T StAR-luciferase reporter, SF-1/DAX-1 repression relief;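 active means inhibition above the mean over all tested compounds plus 3 SD, cut at about 3.6% in these data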;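 further: 0% = DAX-1 cells with DMSO and 100% = cells lacking DAX-1 with DMSO; higher inhibition means more luminescence from relief of DAX-1 repression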
The depositor's hits bear a star; . = not tested or not shown. Shown are actives, neighbours in structure and some others; about 5.7% of the full set was active somewhere.

SMILES	hcDAF12 agonist	hgDAF12 agonist	ssDAF-12 act	AHR activator	DAX1 inh-1	DAX1 inh-2
CCc1ccc(OCC(=O)N/N=C(\C)c2ccc(-n3ccnc3)cc2)cc1	2.5	2.0	-0.8	28.2	-0.8	-0.3
Cc1nn(-c2ccccc2)c(C)c1C(=O)NCc1ccc(S(N)(=O)=O)cc1	2.0	0.5	-0.4	2.4	2.2	0.1
COc1cc(Cc2nc3ccccc3n2C(C)c2nc3ccccc3[nH]2)cc(OC)c1 (configuration not stated)	1.7	3.0	-0.4	.	.	1.0
COC(=O)Cc1c(O)ccn(CCc2ccccc2)c1=O	-1.0	0.1	-1.2	-1.0	-1.7	0.3
O=c1ccn([C@@H]2O[C@H](CNCc3cccn3-c3ccncc3)[C@@H](O)[C@H]2O)c(=O)[nH]1	-0.4	0.2	-1.4	.	.	-0.2
Cc1cc(C)c(S(=O)(=O)Nc2cc(SCC(=O)O)c(O)c3ccccc23)cc1C	.	.	.	61.1*	.	.
CN1c2ccsc2/C(=N/Nc2ccccc2)CS1(=O)=O	2.3	8.4	0.5	73.8*	-0.4	0.7
O=C(Cn1ncc(N2CCOCC2)c(Cl)c1=O)c1ccc(Cl)cc1	-0.5	-0.3	-1.3	4.5	5.4*	-0.3
C[C@H](O)[C@@H]1CN2CCc3ccc(-c4ccc5c(c4)OCO5)cc3[C@@H]2C[C@@H]1N(C)Cc1cc(Cl)cc(Cl)c1	-0.8	0.9	-0.5	.	.	0.1
Cc1cccc(-c2nnc(SCC(=O)Nc3ccc(-c4nc5ccc(C)cc5s4)cc3)n2Cc2ccco2)c1	2.0	7.5	0.2	.	.	-1.3
O=c1c2[nH]c3ccccc3c2ncn1CCCn1ccnc1	-0.3	1.5	-1.4	65.6*	0.9	-0.4
CCC(=O)Nc1nc(CC(=O)Nc2ccccc2OC)cs1	-0.6	-1.0	-1.1	14.1	0.5	-0.8
O=C(NC1CCCCC1)C1CCCN(S(=O)(=O)c2cnc[nH]2)C1 (configuration not stated)	-0.2	-0.7	-1.5	0.1	5.0*	0.0
COc1cccc(C(=O)Nc2ccc(NC(=O)c3ccco3)nc2)c1	-0.5	7.0	-0.7	-0.5	0.3	0.6
O=C(CN1C(=O)c2ccc([N+](=O)[O-])cc2C1=O)NC1CCS(=O)(=O)C1 (configuration not stated)	1.0	-2.3	-1.1	-1.0	5.6*	-0.2
O=C(COn1nnc2ccc(C(F)(F)F)cc21)Nc1c(Cl)cccc1Cl	0.3	-2.0	14.8*	9.3	-2.0	0.6
COc1cc(NC(C)=O)ccc1NC(=O)c1cc2ccccc2o1	1.0	3.9	-1.1	3.4	1.7	0.6
COc1ccc2c(OC)cc(-c3ccccc3)nc2c1	0.3	5.8	-0.8	70.4*	-1.1	0.1
CCOc1ccc(OCC)c(NC(=O)c2ccc(CNc3c(N4CCCC4)c(=O)c3=O)cc2)c1	-1.8	-2.5	-1.2	3.1	6.3*	0.0
Cc1cc2c(NC(=O)Nc3ccc(C(F)(F)F)cc3)cccc2nn1	0.7	-2.6	-0.9	54.7*	2.1	-0.5
CC(C)On1c(SC(C)C)nc2ccccc2c1=O	-0.9	-2.1	-1.2	0.2	0.9	-0.7
O=Nc1c(O)c2ccccc2c2ccccc12	-4.8	-12.2	-2.4	13.1	-6.1	-3.0
COc1ccc(-c2nnc(SCC(N)=O)n2N)cc1	-2.5	1.5	-1.6	-1.0	-1.2	-0.4
N#C/C(=C(/O)c1ccco1)c1nc2ccccc2s1	1.9	5.4	-0.2	20.1	3.5	0.1
Cn1cccc1/C=C1\SC(=Nc2ccccc2)NC1=O	2.9	6.7	-0.3	21.8	-1.7	-0.6
SMILES	hcDAF12 agonist	hgDAF12 agonist	ssDAF-12 act	AHR activator	DAX1 inh-1	DAX1 inh-2
COc1ccc2c(C)cc(N3CCN(c4ccc(F)cc4)CC3)nc2c1	3.0	1.8	-0.4	69.1*	-1.9	-0.6
COc1ccc(CC(=O)Nc2ccc(-c3ccc4nnc(C)n4n3)cc2)cc1OC	-1.1	-4.7	0.2	-7.6	5.7*	0.8
CCCc1cc(C(=O)Nc2ccc(C(C)=O)cc2)no1	1.2	1.0	-0.9	1.4	0.9	0.8
O=C(Cc1ccccc1)NC(Nc1ccccc1)C(Cl)(Cl)Cl (configuration not stated)	0.4	-2.2	-1.3	-0.1	-0.3	-0.3
COc1ccc(OCc2cc(C(=O)N(C)Cc3nccn3C)no2)c2ccccc12	-0.3	3.5	-0.4	31.8	-0.5	0.0
CCCn1c(N)c(C(=O)CSc2nc(C3CC3)n(-c3ccccc3)n2)c(=O)[nH]c1=O	-0.2	0.4	-1.3	2.1	-0.5	-1.2
CCc1ccccc1NC(=O)c1cc(C)no1	0.9	-1.4	-1.2	0.5	1.0	-0.5
c1ccc(-n2nnc(-c3cccnc3)n2)cc1	3.6	11.4*	-0.1	43.1	3.4	0.8
OC(c1cccs1)(c1cccs1)C1C[N+]2(CF)CCC1CC2 (configuration not stated)	5.8*	0.3	-0.9	-3.5	0.6	0.0
O=C(Nc1ccccc1)N(O)c1ccc(Cl)cc1	3.8	5.0	1.6*	59.7*	0.8	0.5
CCCN(CCC)CCCNC(=O)c1cc2c(=O)n(C)c3ccccc3c2n1C	1.9	-0.3	-0.1	5.5	7.8*	5.0*
COc1ccc(NC(=O)C(c2ccccc2F)n2c(=O)c(-c3cc4ccccc4[nH]3)nc3ccccc32)cc1 (configuration not stated)	3.7	12.2*	0.6	.	.	0.3
Cc1cc(NC(=O)CSc2nc(N)c(NC(=O)c3ccco3)c(=O)[nH]2)no1	-1.6	-2.6	-1.4	1.5	7.5*	-0.5
O=C(/C=C/c1ccccc1)Nc1cccnc1Cl	2.0	9.7	1.8*	20.3	1.7	1.8
Cc1[nH]c2ccccc2c1/C=C/C(=O)c1ccncc1	0.3	-2.5	-2.0	55.7*	-0.4	0.3
Cc1c(C=NNC(=O)c2ccc(Br)cc2)c2ccccn2c1C(=O)c1ccncc1	-0.8	2.0	-1.6	2.6	-0.8	0.9
CCOC(=O)N1CCN(C(=O)C2CCN(S(=O)(=O)c3ccc(OC)cc3)CC2)CC1	-1.8	4.0	-1.3	0.3	0.9	0.0
CCOC(=O)N1CCN(C(=O)c2cc3c(s2)-c2ccccc2OC3)CC1	-0.1	0.9	-1.9	3.3	1.2	0.4
S=C(c1ccc(-c2ccc(Br)cc2)o1)N1CCOCC1	3.2	12.2*	0.0	10.9	.	1.9
Cc1cccc2cn[nH]c12	1.7	4.2	-0.9	1.6	-0.1	0.4
CC(Oc1ccccc1)C(=O)NC1=NCCS1 (configuration not stated)	1.1	4.7	-0.2	2.7	4.1	4.0*
Cn1cccc1C(=O)OCC(=O)NC1CCS(=O)(=O)C1 (configuration not stated)	1.1	-0.6	2.5*	3.6	2.0	0.4
COc1ccc(S(=O)(=O)Nc2cc(SCC(=O)O)c(O)c3ccccc23)cc1	4.8	-1.6	0.4	66.3*	-1.3	-1.4
CCOc1ccc(C(CC(=O)O)NC(=O)c2sc3ccccc3c2Cl)cc1 (configuration not stated)	0.0	-1.6	-1.7	0.3	1.0	-0.4
